Laboratory results: PubChem BioAssay (NCATS)
Inconclusive results are not listed. Active and inactive are the calls of the source. Calls come from the whole dose curve; as a rule, active = well fitted curve in the direction sought with a large enough effect; inconclusive = small, poorly fitted or top-dose-only effect, or another doubt; inactive = no such curve, though single readings can be large; an effect the other way counts as inactive or inconclusive.

Experiments:
NIH3T3 [1] = experiment: Cytotoxic Profiling of Annotated Libraries Using Quantitative High-Throughput Screening (AID 1296008); conditions: Five cell lines viability, CellTiter-Glo ATP luminescence, 48-72 h; active compounds read low; note: nearly all actives have a fitted effect of over 60% in size
Outline: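 Cytotoxicity was measured as CellTiter-Glo ATP luminescence, read after 10 min at room temperature. Compound treatment of the cells lasted 48 or 72 hr at 37 degrees Celsius in a qHTS format.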

HACAT = experiment: qHTS assay to identify novel small-molecules to repurpose for Merkel cell carcinoma treatment (AID 1296009); conditions: MCC and control cell lines, CellTiter-Glo viability, 72 h; at 44.8 µM (top of the series) unless noted; note: nearly all actives have a fitted effect of over 60% in size
Outline: (§1)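 After compound transfer in DMSO, plates were kept 72 hr at 37 degree celsius. Luminescent ATP signal from CellTiter-Glo served as viability measure, normalized against DMSO and no-cell controls.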

MCC-13 = experiment: as above; conditions: MCC and control cell lines, CellTiter-Glo viability, 72 h; series mostly up to 46 µM
Outline: as §1

MCC-26 = experiment: as above; conditions: MCC and control cell lines, CellTiter-Glo viability, 72 h; series mostly up to 46 µM
Outline: as §1

MKL-1 = experiment: as above; conditions: MCC and control cell lines, CellTiter-Glo viability, 72 h; series mostly up to 46 µM
Outline: as §1

MKL-2 = experiment: as above; conditions: MCC and control cell lines, CellTiter-Glo viability, 72 h; series mostly up to 46 µM
Outline: as §1

NIH3T3 [2] = experiment: as above; conditions: MCC and control cell lines, CellTiter-Glo viability, 72 h; at 44.8 µM (top of the series) unless noted
Outline: as §1

UISO = experiment: as above; conditions: MCC and control cell lines, CellTiter-Glo viability, 72 h; series mostly up to 46 µM
Outline: as §1

WaGa = experiment: as above; conditions: MCC and control cell lines, CellTiter-Glo viability, 72 h; series mostly up to 46 µM
Outline: as §1

C33A = experiment: Primary qHTS to identify gynecologic anti-cancer compounds using libraries of approved drugs and bioactive compounds (AID 1345084); conditions: Gynecologic cancer cell panel viability, ATPlite luminescence, 48 h; series mostly up to 57.5 µM; note: nearly all actives have a fitted effect of over 55% in size
Outline: (§2)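 Cytotoxicity screen measuring ATP content by luciferase luminescence. Each compound is applied at five concentrations for 48 h at 37 C with 5% CO2.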

CAOV3 = experiment: as above; conditions: Gynecologic cancer cell panel viability, ATPlite luminescence, 48 h; series mostly up to 57.5 µM
Outline: as §2

CASKI = experiment: as above; conditions: Gynecologic cancer cell panel viability, ATPlite luminescence, 48 h; series mostly up to 57.5 µM
Outline: as §2

Es-2 = experiment: as above; conditions: Gynecologic cancer cell panel viability, ATPlite luminescence, 48 h; series mostly up to 57.5 µM
Outline: as §2

HeLa = experiment: as above; conditions: Gynecologic cancer cell panel viability, ATPlite luminescence, 48 h; series mostly up to 57.5 µM
Outline: as §2

Hek293T [3] = experiment: as above; conditions: Gynecologic cancer cell panel viability, ATPlite luminescence, 48 h, control line for the selectivity index; series mostly up to 57.5 µM
Outline: as §2

JEG-3 = experiment: as above; conditions: Gynecologic cancer cell panel viability, ATPlite luminescence, 48 h; series mostly up to 57.5 µM
Outline: as §2

OV90 = experiment: as above; conditions: Gynecologic cancer cell panel viability, ATPlite luminescence, 48 h; series mostly up to 57.5 µM
Outline: as §2

PA-1 = experiment: as above; conditions: Gynecologic cancer cell panel viability, ATPlite luminescence, 48 h; series mostly up to 57.5 µM
Outline: as §2

SKOV3 = experiment: as above; conditions: Gynecologic cancer cell panel viability, ATPlite luminescence, 48 h; series mostly up to 57.5 µM
Outline: as §2

HEK293T [4] = experiment: qHTS assay to identify novel small-molecules to repurpose for Merkel cell carcinoma treatment (AID 1296009); conditions: MCC and control cell lines, CellTiter-Glo viability, 72 h; at 44.8 µM (top of the series) unless noted; note: nearly all actives have a fitted effect of over 60% in size
Outline: as §1
% is set by controls: 0 for no effect and ±100 for the full control effect.

COC(=O)c1ccc(O)cc1
inactive: outcome (NIH3T3 [1]) | outcome (HACAT) | outcome (MCC-13) | outcome (MCC-26) | outcome (MKL-1) | outcome (MKL-2) | outcome (NIH3T3 [2]) | outcome (UISO) | outcome (WaGa) | outcome (C33A) | outcome (CAOV3) | outcome (CASKI) | outcome (Es-2) | outcome (HeLa) | outcome (Hek293T [3]) | outcome (JEG-3) | Potency (OV90) | outcome (PA-1) | outcome (SKOV3)

COC(=O)c1cccnc1
inactive: max response (NIH3T3 [1]) 0.586% | outcome (HACAT) | outcome (HEK293T [4]) | outcome (MCC-13) | outcome (MCC-26) | outcome (MKL-1) | outcome (MKL-2) | outcome (UISO) | outcome (WaGa) | outcome (C33A) | outcome (CAOV3) | outcome (CASKI) | outcome (Es-2) | outcome (HeLa) | outcome (Hek293T [3]) | outcome (JEG-3) | Potency (OV90) | outcome (PA-1)

O=C1C(c2[nH]c3ccccc3c2O)=Nc2ccccc21
inactive: max response (NIH3T3 [1]) 4.36% | outcome (HACAT) | outcome (HEK293T [4]) | outcome (MCC-13) | outcome (MKL-1) | outcome (MKL-2) | outcome (WaGa) | outcome (C33A) | outcome (CASKI) | outcome (Es-2) | outcome (HeLa) | outcome (Hek293T [3]) | outcome (JEG-3) | Potency (OV90) | outcome (PA-1) | outcome (SKOV3)

CCN(CC)C(=O)c1cccc(C)c1
inactive: outcome (NIH3T3 [1]) | outcome (HACAT) | outcome (MCC-13) | outcome (MCC-26) | outcome (MKL-1) | outcome (MKL-2) | outcome (NIH3T3 [2]) | outcome (UISO) | outcome (WaGa) | outcome (C33A) | outcome (CAOV3) | outcome (CASKI) | outcome (Es-2) | outcome (HeLa) | outcome (Hek293T [3]) | outcome (JEG-3) | Potency (OV90) | outcome (PA-1) | outcome (SKOV3)

CC(CN(C)C)C(C)(O)Cc1ccc(Cl)cc1 (stereo unspecified)
inactive: outcome (NIH3T3 [1]) | outcome (HACAT) | outcome (MCC-13) | outcome (MCC-26) | outcome (MKL-1) | outcome (MKL-2) | outcome (NIH3T3 [2]) | outcome (UISO) | outcome (WaGa) | outcome (C33A) | outcome (CAOV3) | outcome (CASKI) | outcome (Es-2) | outcome (HeLa) | outcome (Hek293T [3]) | outcome (JEG-3) | Potency (OV90) | outcome (PA-1) | outcome (SKOV3)

CN1CCCN=C1COC(=O)C(O)(c1ccccc1)C1CCCCC1 (stereo unspecified)
inactive: outcome (NIH3T3 [1]) | outcome (HACAT) | outcome (MCC-13) | outcome (MCC-26) | outcome (MKL-1) | outcome (MKL-2) | outcome (NIH3T3 [2]) | outcome (UISO) | outcome (WaGa) | outcome (C33A) | outcome (CAOV3) | outcome (CASKI) | outcome (Es-2) | outcome (HeLa) | outcome (Hek293T [3]) | outcome (JEG-3) | Potency (OV90) | outcome (PA-1) | outcome (SKOV3)

NC(=O)N[C@@H](CCC(=O)O)C(=O)O
inactive: outcome (NIH3T3 [1]) | outcome (HACAT) | outcome (MCC-13) | outcome (MCC-26) | outcome (MKL-1) | outcome (MKL-2) | outcome (NIH3T3 [2]) | outcome (UISO) | outcome (WaGa) | outcome (C33A) | outcome (CAOV3) | outcome (CASKI) | outcome (Es-2) | outcome (Hek293T [3]) | outcome (JEG-3) | Potency (OV90) | outcome (SKOV3)

COc1ccc2cc(CCC(C)=O)ccc2c1
inactive: max response (NIH3T3 [1]) -0.0731% | outcome (HACAT) | outcome (HEK293T [4]) | outcome (MCC-13) | outcome (MCC-26) | outcome (MKL-1) | outcome (MKL-2) | outcome (UISO) | outcome (WaGa) | outcome (C33A) | outcome (CAOV3) | outcome (CASKI) | outcome (Es-2) | outcome (HeLa) | outcome (PA-1)

CC(=O)Oc1cccc(O)c1
inactive: outcome (NIH3T3 [1]) | outcome (HACAT) | outcome (MCC-13) | outcome (MCC-26) | outcome (MKL-1) | outcome (MKL-2) | outcome (NIH3T3 [2]) | outcome (UISO) | outcome (WaGa) | outcome (C33A) | outcome (CAOV3) | outcome (CASKI) | outcome (Es-2) | outcome (HeLa) | outcome (Hek293T [3]) | outcome (JEG-3) | outcome (PA-1) | outcome (SKOV3)

OCc1ccc(Cl)cc1Cl
inactive: outcome (NIH3T3 [1]) | outcome (HACAT) | outcome (MCC-13) | outcome (MCC-26) | outcome (MKL-1) | outcome (MKL-2) | outcome (NIH3T3 [2]) | outcome (UISO) | outcome (WaGa) | outcome (C33A) | outcome (CASKI) | outcome (Es-2) | outcome (HeLa) | outcome (Hek293T [3]) | outcome (JEG-3) | Potency (OV90) | outcome (PA-1)

C=CCOc1ccccc1OCC(O)CNC(C)C (stereo unspecified)
inactive: max response (NIH3T3 [1]) 4.04% | outcome (HACAT) | outcome (MCC-13) | outcome (MCC-26) | outcome (MKL-1) | outcome (MKL-2) | outcome (UISO) | outcome (WaGa) | outcome (C33A) | outcome (CAOV3) | outcome (CASKI) | outcome (Es-2) | outcome (HeLa) | outcome (Hek293T [3]) | outcome (JEG-3) | Potency (OV90) | outcome (PA-1) | outcome (SKOV3)

O=C(O)Cc1ccc(CCNS(=O)(=O)c2ccc(Cl)cc2)cc1
inactive: max response (NIH3T3 [1]) -0.48% | outcome (HACAT) | outcome (MCC-13) | outcome (MCC-26) | outcome (MKL-1) | outcome (MKL-2) | outcome (UISO) | outcome (WaGa) | outcome (C33A) | outcome (CAOV3) | outcome (CASKI) | outcome (Es-2) | outcome (HeLa) | outcome (Hek293T [3]) | outcome (JEG-3) | Potency (OV90) | outcome (PA-1) | outcome (SKOV3)

Cc1ccc(S(=O)(=O)NC(=O)NC2CCCCC2)cc1
inactive: max response (NIH3T3 [1]) 0.0689% | outcome (HACAT) | outcome (MCC-13) | outcome (MCC-26) | outcome (MKL-1) | outcome (MKL-2) | outcome (UISO) | outcome (WaGa) | outcome (C33A) | outcome (CAOV3) | outcome (CASKI) | outcome (Es-2) | outcome (HeLa) | outcome (Hek293T [3]) | outcome (JEG-3) | Potency (OV90) | outcome (PA-1) | outcome (SKOV3)

O=C(O)c1cc(=O)c2ccccc2o1
inactive: outcome (NIH3T3 [1]) | outcome (HACAT) | outcome (MCC-13) | outcome (MCC-26) | outcome (MKL-1) | outcome (MKL-2) | outcome (NIH3T3 [2]) | outcome (UISO) | outcome (WaGa) | outcome (C33A) | outcome (CASKI) | outcome (Es-2) | outcome (HeLa) | outcome (Hek293T [3]) | outcome (JEG-3) | Potency (OV90) | outcome (PA-1) | outcome (SKOV3)

Cc1ccc2c(c1)c1c3n2CCNC3CCC1 (stereo unspecified)
inactive: max response (NIH3T3 [1]) -0.828% | outcome (HACAT) | outcome (MCC-13) | outcome (MCC-26) | outcome (MKL-1) | outcome (MKL-2) | outcome (UISO) | outcome (WaGa) | outcome (C33A) | outcome (CAOV3) | outcome (CASKI) | outcome (Es-2) | outcome (HeLa) | outcome (Hek293T [3]) | outcome (JEG-3) | Potency (OV90) | outcome (PA-1)
